Only a selection was taken, and hits are over-represented in it overall.
PGK inhibitor – T. brucei PGK inhibition. P07378. PGK/GAPDH coupled, Kinase-Glo luminescence, 60 min. Potency, µM (series often up to 57.5 µM), for inactives: at the top dose activity change, negative = inhibition, usual class: inhibitors. 380,000 tested, 0.043% active. AID 602233; active = well fitted inhibition curve with a large enough effect; inconclusive = small, poorly fitted or top-dose-only effect; inactive = no such curve, though single readings can be large or run the other way; also: potency is read from the fitted curve at half-maximal effect; nearly all actives have a fitted effect of over 60% in size
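Luminescent ATP detection (Kinase-Glo Plus) follows a 60-minute room-temperature incubation, with wells lacking PGK as controls. Buffer: 100 mM TEA (pH 7.6), 5 mM MgCl2, 0.01% Tween-20. Coupling enzyme GAPDH (100 nM final) supplies unstable 1,3-BPG in-well.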
PI4K2A inh – blocks human PI4K2A kinase activity; Q9BTU6; 420,000 tested, 0.13% active; activity change, negative = inhibition, % at 76.9 µM; purified PI4K2A, ADP-Glo luminescence, 1 h; stronger effect = lower value; in the data active = activity change below about -50%; inconclusive = mostly about -30% to -49%;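 also: -100% = wells without enzyme as full effect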
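In this quantitative HTS, ADP production by PI4K2A was quantified luminescently after 1 h at ambient temperature; 100 microM adenosine served as plate-quality control.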
Pin1 inh – blocks the human prolyl isomerase Pin1. Q13526. Pin1 FP peptide displacement, HiFluor488, 10 min. Potency, µM (top dose mostly 115 µM), for the others: at the top dose activity, negative = inhibition, usual class: inhibitors. 390,000 tested, 0.009% active. AID 504891; active = well fitted inhibition curve with a large enough effect in the polarisation, with a control signal flat, not every such curve was filed as active; inconclusive = small, poorly fitted or top-dose-only effect, or effect the other way, or a change in a side signal; inactive = no such curve, though single readings can be large or run the other way; the % refers to the polarisation; also: potency is read from the fitted curve at half-maximal effect
Target sequence (Q13526 whole entry, looked up): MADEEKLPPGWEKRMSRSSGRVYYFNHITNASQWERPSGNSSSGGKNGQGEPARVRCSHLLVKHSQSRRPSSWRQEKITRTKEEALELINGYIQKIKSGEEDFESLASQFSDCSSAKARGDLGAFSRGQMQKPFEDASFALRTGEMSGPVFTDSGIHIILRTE
PI5P4K alpha inh – PI5P4K alpha (human) kinase inhibition | 330,000 tested, 1.2% active | PI5P4Kalpha enzyme, ADP-Glo luminescence, 60 min; stronger effect = lower value | P48426 | max response, %; active = max response of -50% or lower; inconclusive = between -30% and -50%; inactive = -30% or higher; also: value at the top dose of about 77 µM
Target sequence (P48426 whole entry, looked up): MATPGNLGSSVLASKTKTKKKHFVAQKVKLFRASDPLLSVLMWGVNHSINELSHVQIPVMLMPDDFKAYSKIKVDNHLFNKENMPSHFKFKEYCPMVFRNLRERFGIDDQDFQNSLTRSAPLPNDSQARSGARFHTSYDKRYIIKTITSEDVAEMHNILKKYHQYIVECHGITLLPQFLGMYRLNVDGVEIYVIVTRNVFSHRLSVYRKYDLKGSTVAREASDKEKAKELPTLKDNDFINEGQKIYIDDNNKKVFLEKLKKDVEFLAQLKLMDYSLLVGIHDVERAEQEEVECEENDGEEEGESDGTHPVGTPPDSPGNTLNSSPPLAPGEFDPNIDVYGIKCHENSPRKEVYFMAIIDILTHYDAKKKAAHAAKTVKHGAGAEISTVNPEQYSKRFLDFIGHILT
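Compounds were pin-transferred onto PI5P4Kalpha and substrate in HEPES pH 7.4 buffer with EGTA, CHAPS and 5% DMSO. ATP (5 microM final) started the reaction, which ran 60 minutes at room temperature before ADP-Glo detection.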
The depositor's hits bear a star; i = inactive; ? = inconclusive; nt = no result given. Unless noted, % is scaled to controls: 0 for no effect and ±100 for the full control effect.

SMILES | PGK inhibitor | PI4K2A inh | Pin1 inh | PI5P4K alpha inh
CC1(C(=O)NCCc2c[nH]c3ccccc23)CCN1Cc1ccccc1OC(F)F (centres undefined) | nt | 6 | nt | 2
Cc1[nH]n(-c2ccc(F)cc2)c(=O)c1C=Nc1ccc(S(=O)(=O)N(C)C)cc1 | 2% | -5 | 0% | 0
COc1cc(C=NNC(=O)c2ccc(NS(=O)(=O)c3cccs3)cc2)cc(Br)c1O | -4% | -2 | -1% | -82*
O=c1c2c(-c3cccs3)csc2[nH]c(=S)n1-c1ccccc1 | -3% | -4 | 12% | ?
CC(=Cc1ccccc1)C=C1SC(=S)N(CCCC(=O)Nc2ccc(C(=O)O)cc2)C1=O | nt | -7 | nt | ?
O=C(CSc1ncccn1)NCc1ccc(F)cc1 | -8% | 2 | 0% | nt
Nc1cc2c(cc1[N+](=O)[O-])OCCO2 | 14% | -2 | -4% | -7
CC(O)(c1cccnc1)c1nc(-c2ccc3ccccc3c2)cs1 (centres undefined) | nt | -5 | nt | 18
NC(=O)C1CCN(c2ncc(-c3cccc(N4CCCCC4)c3)s2)CC1 | nt | nt | -1% | nt
O=C(NCc1ccc(F)cc1)n1cc(P(=S)(c2ccccc2)c2ccccc2)c2ccccc21 | nt | nt | 1% | nt
COc1ccc(C(=O)C2CCN(c3ncnc4sccc34)CC2)cc1 | nt | 3 | nt | nt
O=C(CN1C(=O)S/C(=C\C=C\c2ccccc2)C1=O)Nc1ccccc1C(=O)O | -5% | -5 | -19% | -67*
COc1ccccc1N1C(=O)C=C(Sc2nc(C)cc(C)n2)C1=O | -8% | 4 | -14% | -57*
Nc1nnnn1/N=C/c1ccccc1C(F)(F)F | i | -5 | 2% | -56*
CC(C)[C@H](NC(=O)OC(C)(C)C)C(=O)NCC1CCC(C(=O)N[C@@H](Cc2ccccc2)C(=O)O)CC1 (some centres undefined) | -2% | 5 | -7% | -4
O=C(Nc1cccc2ccccc12)c1csc(COCCO)n1 | nt | 1 | nt | 4
O=C1CCCC2=C1C1(CCSC1)N=C(Nc1nc3ccccc3o1)N2 (centres undefined) | nt | nt | 1% | nt
Cc1c(C=Nc2ccc(S(=O)(=O)CCO)cc2)c(O)[nH]c(=O)c1C#N | -3% | -13 | ? | -78*
O=C(CSc1ncnc2nc[nH]c12)c1ccc(Cl)cc1 | -3% | 4 | 0% | -55*
COc1ccc(NC(=O)CSc2nnc(Cc3ccc(C)cc3)c(=O)n2N)cc1 | i | 5 | 2% | -2
COc1cc(O)oc1C=Nc1ccc(C(=O)O)cc1 | ? | -50* | 10% | -16
CCCCCNC(=O)C(c1cccc2ccccc12)n1c(=O)c(-c2ccco2)nc2ccccc21 (centres undefined) | nt | -23 | nt | -57*
Cc1ccc(NC2CNC(=O)NC2=O)cc1C (centres undefined) | i | 1 | -1% | -3
CC(=O)Oc1cc(O)c2c(=O)c(OC(C)=O)c(-c3ccc(OC(C)=O)c(OC(C)=O)c3)oc2c1 | -9% | 1 | ? | -98*
Cc1[nH]c2ccccc2c1C1=CC(=O)C=CC1=O | -9% | -9 | -10% | -97*
SMILES | PGK inhibitor | PI4K2A inh | Pin1 inh | PI5P4K alpha inh
Cc1cc(C)c2c(=O)n(CC(=O)Nc3ccc(Cl)cc3)sc2n1 | 2% | -2 | 0% | -64*
O=C(Cn1sc2ccccc2c1=O)Nc1ccc(Cl)cc1 | 1% | -11 | nt | -82*
N#CCc1nc2ccc(S(=O)(=O)N3CCOCC3)cc2s1 | -7% | -3 | ? | -64*
O=C1NC(=O)/C(=C/c2cccc(O)c2)N1 | i | -7 | 13% | -64*
C/C(=N\NC(=O)Cc1c[nH]c2ccccc12)c1ccc2ccccc2c1 | -7% | 0 | 5% | -53*
CC(=O)Nc1ccc(N2CCCCC2)c(C(=O)Nc2cccc(C)c2)c1 | -2% | -3 | 2% | nt
COC(=O)c1ccccc1CSc1nsc(/C=C/N(C)C)c1C#N | -8% | 2 | ? | -57*
CC1(C)C2CCC1(C)C(NC(=O)COC(=O)c1ccc(S(C)(=O)=O)c([N+](=O)[O-])c1)C2 (centres undefined) | nt | nt | 4% | nt
N#CC1=C2SCN(Cc3ccco3)CN2C(=O)CC1c1cccc2ccccc12 (centres undefined) | 0% | -5 | -9% | -60*
CCCCC1=CC2=CC(=O)C(C)(OC(=O)c3cccs3)C(=O)C2=CO1 (centres undefined) | 2% | -17 | ? | -87*
N#Cc1cccc(NC(=O)Cn2nc(Cc3ccncc3)c3ccccc3c2=O)c1 | 16% | -5 | 3% | nt
CC(NC(=O)OC(C)(C)C)C(=O)Oc1cc2oc(=O)cc(-c3ccccc3)c2cc1Cl (centres undefined) | 3% | 0 | -3% | -69*
COc1cccc(Nc2n[nH]c(=S)s2)c1 | -9% | 2 | ? | -82*
O=C(NOCC1CC1)c1ccc(F)c(F)c1Nc1ccc(I)cc1Cl | nt | 1 | nt | nt
O=C1CC(/C=C/c2ccco2)=Nc2ccccc2N1 | 2% | ? | ? | -73*
O=C(/C(=N/N=C/c1ccc(O)c(O)c1O)c1ccccc1)c1ccccc1 | -4% | -6 | -10% | -65*
CC(=O)N(C1=C(Cl)C(=O)c2ccccc2C1=O)C1CCCCC1 | -1% | -6 | 0% | -87*
C/C(=N\NC(=O)c1ccc(NS(=O)(=O)c2cccs2)cc1)c1cccs1 | -9% | 0 | -2% | -56*
O=C(NN=C1CCCC1)c1cccc(O)c1 | 0% | -1 | -3% | 0
NS(=O)(=O)c1ccc(N=Nc2c(O)ccc3ccccc23)cc1 | -2% | -13 | ? | -27
C=CCn1c(=O)[nH]c2cc(C(=O)N3CCN(c4ccc(C(C)=O)cc4)CC3)ccc2c1=O | i | -28 | ? | nt
Cc1cc2c(s1)c1cnn(Cc3c(F)c(F)c(C(F)(F)F)c(F)c3F)c(=O)c1n2C | nt | nt | 1% | nt
Cc1[nH]nc2c1C(c1ccsc1)C(C#N)=C(N)O2 (centres undefined) | -8% | 0 | -1% | -60*
Cc1[nH]n(-c2ncc(-c3ccc(Cl)cc3)s2)c(=O)c1C(c1ccc(Cl)cc1)C(C#N)C#N (centres undefined) | -2% | 30 | nt | -70*
O=c1c2cc([N+](=O)[O-])cc([N+](=O)[O-])c2[nH]n1-c1ccccc1 | ? | ? | ? | -98*
CCc1ccc2[nH]c(=O)c(CN(Cc3cccs3)Cc3nnnn3Cc3ccccc3)cc2c1 | nt | nt | 12% | nt
O=C(CN1C(=O)NC2(CCCCC2)C1=O)Nc1nc2c(F)cc(F)cc2s1 | 0% | 4 | 32% | -50*
CCOC(=O)C1CCCN(C2=NC(=O)/C(=C/c3ccc(OC)cc3OC)S2)C1 (centres undefined) | i | -2 | -1% | -79*

From PubChem BioAssay
